Results filed as inconclusive are left out. Where a call stands in place of a potency, no number is given. Calls of active or inactive are those of the source. Calls follow the shape of the dose curve; as a rule, active = well fitted cell-killing curve with a large enough effect in the repeat runs; inconclusive = weak or mixed curves, or effect the other way; inactive = no such curve, though single readings can be large or run the other way. Where a SMILES comes first, the peptide text is derived from it. [ ]: non-standard residue; d: D form. pGlu = O=C1CC[C@@H](C(=O)O)N1
test: qHTS assay to identify small molecule agonists of the RXR signaling pathway - cell viability counter screen (AID 1159529); conditions: RXR-alpha-bla HEK293T viability, CellTiter-Glo, 16 h; series mostly up to 76.8 µM; also: nearly all actives have a fitted effect of over 50% in size
Text: National Center for Advancing Translational Sciences [NCATS]
NIH Chemical Genomics Center [NCGC]
U.S. Environmental Protection Agency [EPA]
National Institutes of Environmental Health Sciences [NIEHS]
National Toxicology Program [NTP]
U.S. Food and Drug Administration [FDA]
The Retinoid X receptor (RXR), a nuclear hormone receptor expressed in liver, spleen, placenta, epidermis, central nervous system. These receptors are able to form homo and heterodimers with other nuclear receptors and due to this heterodimerizing ability, RXR functions as master regulators producing diverse physiological effects. Three subtypes of RXR exist; alpha, beta and gamma. Retinoid X receptor alpha (RXR-alpha) has potential roles in metabolic signaling pathways, skin alopecia, dermal cysts, cardiac development, insulin sensitization etc. Therefore screening environmental chemicals on RXR-alpha signaling can be used for the studies focused on such therapeutic applications. For quantification of RXR-alpha ligands signaling, GeneBLAzer RXR alpha-UAS-bla HEK 293T (Life Technologies, Carlsbad, CA) cells containing a beta-lactamase reporter-gene under control of Retinoid X receptor-alpha response element were used to screen Tox21 10K library. The cytotoxicity of the Tox21 compound library against the RXR-alpha HEK 293T cell line was tested in parallel by measuring cell viability using CellTiter-Glo assay (Promega Corporation, Madison, WI) in the same wells.
Tox21 Assay Protocol Summary:
RXR-alpha HEK 293T cells were dispensed at 2,000 cells/6 uL of assay medium containing 2% charcoal-stripped FBS using a Multidrop Combi (ThermoFisher Scientific, Waltham, MA) dispenser. The assay was performed in black wall/clear-bottom 1536-well plates (Greiner Bio-One North America Inc. Monroe, NC). Tetraoctyl ammonium bromide was used as a positive control in the cytotoxicity screen. After the assay plates were incubated at 37 C and 5% CO2 for 5 hr, 23 nL of compounds dissolved in DMSO, positive control or DMSO only were transferred to the assay plate by a Pintool station (Kalypsys, San Diego, CA). The assay plates were incubated at 37 C and 5% CO2 for 16 hr. One uL of LiveBLAzer B/G FRET substrate (Life Technologies) was added using a Flying Reagent Dispenser (FRD) (Aurora Discovery, San Diego, CA) and the plates were incubated at room temperature for 2 hr. Fluorescence intensity (405 nm excitation, 460/530 nm emission) was measured using an Envision plate reader (PerkinElmer, Shelton, CT). For cytotoxicity, 4 uL/well of CellTiter-Glo reagent was added into the assay plates using an FRD. After 30 min incubation at room temperature, the luminescence intensity was measured using a ViewLux plate reader (PerkinElmer).

SMILES | Potency | activity change, negative = cytotoxicity
CC1(C)OC[C@@H](COC(=O)CCc2ccc(OC[C@@H](O)CNCCNC(=O)N3CCOCC3)cc2)O1 | inactive | 
COC(=O)Nc1ccc(Cl)c(Cl)c1 | inactive | 
CN1CCC(=C2c3ccccc3CCc3cccnc32)CC1 | inactive | 
CCN[C@@H]1C[C@H](N)[C@@H](OC2OC(CN)=CCC2N)[C@H](O)[C@H]1O[C@H]1OC[C@](C)(O)[C@H](NC)[C@H]1O (stereo not given in full) |  | -0.24% [at 0.29 µM] (inactive)
Cc1coc2ccccc2c1=O | inactive | 
CC(CC=O)CC(C)(C)C (stereo not given) | inactive | 
CN(C)C(=O)Oc1cccc([N+](C)(C)C)c1 | inactive | 
CCCCCCCCCCCCSC | inactive | 
CCCCCCCC1CCCC1=O (stereo not given) | inactive | 
CC(C)(N)C#N | inactive | 
CN1CC(=O)N/C1=N/C(=O)Nc1cccc(Cl)c1 | inactive | 
CCNC(=O)[C@@H]1CCCN1C(=O)[C@H](CCCN=C(N)N)NC(=O)[C@H](CC(C)C)NC(=O)CNC(=O)[C@H](Cc1ccc(O)cc1)NC(=O)[C@H](CO)NC(=O)[C@H](Cc1c[nH]c2ccccc12)NC(=O)[C@H](Cc1cnc[nH]1)NC(=O)[C@@H]1CCC(=O)N1 ([pGlu]HWSYGLRP-NHEt) | inactive | 
O=C1c2ccccc2C(=O)c2cc(O)ccc21 | inactive | 
CC(C)(CCC(=O)O)C(=O)O | inactive | 
C[C@@H]1C[C@H]2[C@@H]3C[C@H](F)C4=CC(=O)C(Cl)=C[C@]4(C)[C@@]3(F)[C@@H](O)C[C@]2(C)[C@@]1(O)C(=O)CO | inactive | 
CC(C)COC(=O)c1ccc(N)cc1 | inactive | 
CCCCCCCCCCOc1cc2c(=O)c(C(=O)OCC)c[nH]c2cc1OCC |  | -0.18% [at 6.97 µM] (inactive)
CCCOC(=O)CC | inactive | 
COc1cc(-c2ccc(=O)[nH]n2)ccc1OC(F)F | inactive | 
CC[N+](C)(CC)CCOC(=O)C1c2ccccc2Oc2ccccc21 | inactive | 

SMILES | Potency | activity change, negative = cytotoxicity
Cc1ncc([C@@H](CCCCCCc2ccc3c(n2)NCCC3)CC(=O)O)cn1 | inactive | 
CC(C)(C)c1ccc(-c2ccc(C(C)(C)C)cc2)cc1 | inactive | 
O=[N+]([O-])c1ccc(/C=N\O)o1 | inactive | 
CNCC(O)c1ccc(O)c(O)c1 (stereo not given) | inactive | 
CC1(C)[C@@H]2CC[C@@]1(C)[C@H](O)C2 | inactive | 
O=S(=O)(O)c1cccc(S(=O)(=O)O)c1 | inactive | 
O=C(c1ccccc1O)c1ccccc1O | inactive | 
CC(=O)N[C@H]1[C@H]([C@H](O)[C@H](O)CO)OC(C(=O)O)=C[C@@H]1N=C(N)N | inactive | 
N[C@H](C(=O)O)[C@@H](O)c1ccc(O)c(O)c1 | inactive | 
C=COC(=O)C(C)(CC)CCC(C)C (stereo not given) | inactive | 
[Ca+2] | inactive | 
C[N+](C)(CCOc1ccccc1)Cc1cccs1 | inactive | 
CCCO[Si](OCCC)(OCCC)OCCC | inactive | 
COc1ccc2cc1Oc1cc3c(cc1OC)CC[N+](C)(C)[C@H]3Cc1ccc(cc1)Oc1c(OC)c(OC)cc3c1[C@@H](C2)[N+](C)(C)CC3 | inactive | 
CN1[C@@H]2CC[C@H]1CC(OC(=O)C(O)c1ccccc1)C2 (stereo not given in full) | inactive | 
O=C1CCCCCCCCCCCCCCO1 | inactive | 
CCCc1ncc(C[n+]2ccccc2C)c(N)n1 | inactive | 
Nc1ccccn1 | inactive | 
C=C[Si](OC(C)=O)(OC(C)=O)OC(C)=O | inactive | 
CCN1CCOCC1 | inactive | 

Source: PubChem BioAssay (Tox21)
